# Experimental data: the supplement of paper PMC10981050
# “And” between values parts separate entries of the source, which are not always exact repeats. Equal entries are not always repeated. Structures can show the parent of a compound that is named as a salt.
# Legend:
# Experiment in all cases: cell viability relative to vehicle control; higher = less cytotoxic
# Conditions in all cases: 10 µM
# [1] = test system: K562
# How it was run: (§1)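 CRISPR-edited mutant clones and isogenic wild-type clones from four leukaemia lines were screened against Selleck bioactive, kinase and epigenetic probe libraries, with identity-inconsistent compounds excluded. Each compound was acoustically dispensed at a single 10 µM dose into 384-well plates holding 2000 cells in 50 µL medium per well. After 48 h the supernatant was removed and CellTiter-Glo luminescence was read. Viability was expressed as percent of the on-plate vehicle control and analysed in Genedata Screener.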
# [2] = test system: MARIMO
# How it was run: as §1
# [3] = test system: MOLM14
# How it was run: as §1
# [4] = test system: OCI-AML2
# How it was run: as §1
Compound,cell viability ([1]; SRSF2 genotype: SRSF2 P95H/wt),cell viability ([1]; SRSF2 genotype: SRSF2 wt/wt),cell viability ([2]; SRSF2 genotype: SRSF2 P95H/wt),cell viability ([2]; SRSF2 genotype: SRSF2 wt/wt),cell viability ([3]; SRSF2 genotype: SRSF2 P95H/wt),cell viability ([3]; SRSF2 genotype: SRSF2 wt/wt),cell viability ([4]; SRSF2 genotype: P95H/wt),cell viability ([4]; SRSF2 genotype: wt/wt)
CC[C@]1(O)C[C@H]2CN(CCc3c([nH]c4ccccc34)[C@@](C(=O)OC)(c3cc4c(cc3OC)N(C=O)[C@H]3[C@@](O)(C(=O)OC)[C@H](OC(C)=O)[C@]5(CC)C=CCN6CC[C@]43[C@@H]65)C2)C1 [Vincristine Sulfate],13.6% and 37%,35.8%,6.92%,9.68%,0.94%,1.22%,5.06%,9.32%
COc1cc2c(c(O)c1OC)-c1c(cc(OC)c(OC)c1OC)C[C@@H](C)[C@@H](C)C2 [Schisanhenol],96.7% and 100%,97.1%,100%,107%,90.3%,96.8%,91.7%,102%
Cc1ccc(C(=O)c2cc(O)c(O)c([N+](=O)[O-])c2)cc1 [Tolcapone],107% and 113%,112%,109%,111%,106%,109%,113%,97.3%
CC(C)c1cnn2c(NCc3ccccc3)cc(NCCCCCCN)nc12,86.8% and 99.7%,101%,89.9%,87.8%,95.9%,98.5%,89.4%,87.5%
NC(=S)c1ccncc1 [Thioisonicotinamide],107% and 101%,98.9%,96.9%,105%,103%,105%,99.4%,110%
CC(C)=CCC[C@](C)(O[C@@H]1O[C@H](CO[C@@H]2OC[C@@H](O)[C@H](O)[C@H]2O)[C@@H](O)[C@H](O)[C@H]1O)[C@H]1CC[C@]2(C)[C@@H]1[C@H](O)C[C@@H]1[C@@]3(C)CC[C@H](O[C@@H]4O[C@H](CO)[C@@H](O)[C@H](O)[C@H]4O[C@@H]4O[C@H](CO)[C@@H](O)[C@H](O)[C@H]4O)C(C)(C)[C@@H]3CC[C@]12C [Ginsenoside Rb3],101% and 96.7%,108%,103%,103%,109%,102%,101%,101%
NC(=O)[C@@H]1CCCN1C(=O)[C@H](Cc1c[nH]cn1)NC(=O)[C@@H]1CCC(=O)N1 [Protirelin],99.8% and 93.1%,104%,99.2%,108%,101%,100%,102%,100%
CC(=O)N[C@@H](CS)C(=O)O [Acetylcysteine],101% and 97.9%,95.6%,97.5%,92.6%,97%,97.5%,102%,98%
C=C1C(=O)O[C@@H]2C[C@@]3(C)CCCC(=C)[C@@H]3C[C@H]12 [Isoalantolactone],27.5% and 44.2%,40.2%,23%,25.4%,12%,16.1%,1.8%,6.98%
Cc1ncc(CO)c(CO)c1O [Metadoxine],99.4% and 100%,104%,98.1%,103%,101%,103%,101%,114%
O=C1O[C@H]([C@@H](O)CO)C(O)=C1O [Vitamin C (Ascorbic acid)],89.8% and 88.3%,85.8%,100%,92.8%,90.8%,95.1%,91%,93%
COc1ccc([C@@H]2CC(=O)c3c(O)cc(O[C@@H]4O[C@H](CO[C@@H]5O[C@@H](C)[C@H](O)[C@@H](O)[C@H]5O)[C@@H](O)[C@H](O)[C@H]4O)cc3O2)cc1O [Hesperidin],105% and 115%,111%,107%,109%,109%,113%,112%,97.2%
CC1=CC(=O)c2ccccc2C1=O [Menadione],95.2% and 95.7%,108%,98.9%,93.1%,91.1%,102%,14.8%,12.8%
O=C(c1cn(Cc2cncn2Cc2ccc(Br)cc2)cc1-c1cccc2ccccc12)N1CCOCC1,48.4% and 62.4%,47.2%,34.1%,36.4%,35.1%,39.1%,25.7%,32.2%
C[C@H](Cn1cnc2c(N)ncnc21)OCP(=O)(O)O [Tenofovir (Viread)],101%,98.5%,97.2%,101%,105%,98.3%,106%,109%
CC(C)(C(=O)O)c1ccc(C(O)CCCN2CCC(C(O)(c3ccccc3)c3ccccc3)CC2)cc1 (stereo not given) [Fexofenadine HCl],99.1% and 98.7%,101%,95.9%,103%,100%,101%,94.1%,110%
O=C(/C=C/c1ccccc1)OCc1ccccc1 [Benzyl cinnamate],101% and 100%,103%,85.5%,99.6%,108%,104%,92.1%,93.1%
C=C1C(=O)O[C@@H]2/C=C(\C)CC/C=C(\C)CC[C@@H]12 [Costunolide],23.8% and 32%,41.4%,25.3%,17.8%,3.29%,5.5%,2.25%,7.11%
O=C(O)[C@H]1CSC(c2nc3ccc(O)cc3s2)=N1 [D-Luciferin],90.6% and 83.7%,92.3%,82.4%,92.8%,85.8%,90.7%,86.7%,87.9%
COc1ccc(CCC(=O)c2c(O)cc(O[C@@H]3O[C@H](CO)[C@@H](O)[C@H](O)[C@H]3O[C@@H]3O[C@@H](C)[C@H](O)[C@@H](O)[C@H]3O)cc2O)cc1O [Neohesperidin dihydrochalcone (Nhdc)],107% and 83.6%,84.9%,82.7%,90.5%,82.3%,86.8%,89.6%,84.9%
